This is an account of results in PubChem BioAssay (NCATS).

Each structure is given as a SMILES string. Unmarked numbers belong to inactive results. Records with an inconclusive call do not appear. Active and inactive are the calls of the source. Calls come from the whole dose curve; as a rule, active = well fitted curve in the direction sought with a large enough effect; inconclusive = small, poorly fitted or top-dose-only effect, or another doubt; inactive = no such curve, though single readings can be large; an effect the other way counts as inactive or inconclusive.

For assay [1], the target named is Glutathione peroxidase 1 (Homo sapiens) (UniProt P07203). Nature of the assay: Primary qHTS Assay for Inhibitors of Recombinant Selenoprotein Glutathione Peroxidase 1 (GPX1) (AID 1845191). For activity, negative = inhibition: % is set by controls: 0 for no effect and ±100 for the full control effect. Note: nearly all actives have a fitted effect of over 65% in size. In outline:
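Recombinant GPX1 (10 nM final) was preincubated with compound for 30 min at room temperature, then reacted with 1 mM GSH, 0.5 mM CHP, 0.5 mM NADPH and 100 nM glutathione reductase; NADPH fluorescence (340/450 nm) was read at 0 and 15 min.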

The target in assay [2] is Phospholipid hydroperoxide glutathione peroxidase GPX4 (Homo sapiens) (UniProt P36969). The assay can be described thus: Primary qHTS Assay for Inhibitors of Recombinant Selenoprotein Glutathione Peroxidase 4 (GPX4) (AID 1845192). For activity change, negative = inhibition: series mostly up to about 50 µM; % is set by controls: 0 for no effect and ±100 for the full control effect. Note: nearly all actives have a fitted effect of over 65% in size. A digest of the protocol:
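GR-coupled readout: 100 nM GR, 1 mM GSH, 0.5 mM NADPH; NADPH fluorescence (ex 340/em 450 nm) read at t=0 and after 15 min RT. GPX4 200 nM, preincubated 30 min with compound; substrate 0.5 mM CHP.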

The target in assay [3] is Luciferin 4-monooxygenase (Photinus pyralis) (UniProt P08659). Nature of the assay: Primary firefly luciferase (FLuc) qHTS assay for identification of artifact compounds. (AID 1845220).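 For activity change, negative = inhibition: series mostly up to about 54 µM; plate controls were DMSO vehicle for no effect and no enzyme for full effect.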 Note: nearly all actives have a fitted effect of over 60% in size. A digest of the protocol: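 qHTS, 15 min compound preincubation with substrate (10 uM luciferin, 10 uM ATP) at RT, then 10 nM FLuc; 5 min; luminescence; % inhibition vs no-enzyme/DMSO controls, 4-parameter Hill fit.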

Assay [4] can be described thus: Primary fluorescence-based thiol-reactive (MSTI) qHTS assay for identification of artifact compounds. (AID 1845221).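 For activity change, negative = thiol reactive: series mostly up to about 54 µM; thiol-reactive compounds lower the probe fluorescence signal.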 Note: nearly all actives have a fitted effect of over 65% in size. Note: potency is the fitted concentration of half-maximal effect. In outline:
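MSTI probe at 4 uM final in 2% DMSO/PBS pH 7.4; compounds, 1 h at room temperature in dark. Fluorescence Ex/Em 525/598 nm, normalised to Acetyl-MSTI and MSTI, fitted to 4-parameter Hill.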

The test system of assay [5] is Nanoluciferase (engineered Oplophorus gracilirostris luciferase). The assay can be described thus: Primary Nanoluciferase (NLuc) qHTS assay for identification of artifact compounds. (AID 1845222).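 Note: series mostly up to about 54 µM; 0% = DMSO and -100% = no enzyme.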 In outline:
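Luminescence read-out of secreted NLuc in S16 cell conditioned medium (1:55); compounds tested with 15 min RT preincubation, then Nano-Glo substrate 1:100, 5 min. % inhibition vs no-enzyme and DMSO controls, 4-parameter Hill fit.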

Assay [6] in a line: Primary redox qHTS assay for identification of artifact compounds. (AID 1845223).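 For redox activity (% of DA3003): 0% = DMSO and 100% = reference compound.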 Note: potency is the fitted concentration of half-maximal effect. A digest of the protocol:
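Amplex Red (25 uM) and HRP (250 mU/mL) in HBSS, with compounds for 15 min, then 250 uM DTT for 30 min, room temperature, dark. Fluorescence 525/598 nm read; normalized to DMSO and 10 uM DA3003; Hill fit.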

Sequence of Phospholipid hydroperoxide glutathione peroxidase GPX4 (Homo sapiens) (P36969 whole entry, looked up): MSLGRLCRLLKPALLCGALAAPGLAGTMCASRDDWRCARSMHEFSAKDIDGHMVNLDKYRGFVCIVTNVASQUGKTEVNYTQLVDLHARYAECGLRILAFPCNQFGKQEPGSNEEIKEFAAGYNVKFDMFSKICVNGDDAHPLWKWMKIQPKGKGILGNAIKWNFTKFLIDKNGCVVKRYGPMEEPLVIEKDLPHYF
Sequence of Glutathione peroxidase 1 (Homo sapiens) (P07203 whole entry, looked up): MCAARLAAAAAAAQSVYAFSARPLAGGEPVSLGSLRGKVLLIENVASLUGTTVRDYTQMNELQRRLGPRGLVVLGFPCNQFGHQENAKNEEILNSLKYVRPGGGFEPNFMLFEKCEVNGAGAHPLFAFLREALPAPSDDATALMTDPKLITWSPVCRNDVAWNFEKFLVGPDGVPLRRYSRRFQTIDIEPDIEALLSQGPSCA

`[N-]=[N+]=N[C@]1(CO)O[C@@H](n2ccc(=O)[nH]c2=O)[C@@H](O)[C@@H]1O`: the Potency result in assay [1], in assay [2], in assay [3], in assay [4], in assay [5] and in assay [6] was “inactive” throughout.

With `CC1(C)CC[C@]2(C(=O)O[C@@H]3O[C@H](CO[C@@H]4O[C@H](CO)[C@@H](O)[C@H](O)[C@H]4O[C@@H]4O[C@H](CO)[C@@H](O)[C@H](O)[C@H]4O)[C@@H](O)[C@H](O[C@@H]4O[C@H](CO)[C@@H](O)[C@H](O)[C@H]4O)[C@H]3O)CC[C@]3(C)C(=CCC4[C@@]5(C)CC[C@@H](O)[C@@](C)(C(=O)O[C@@H]6O[C@H](CO)[C@@H](O)[C@H](O)[C@H]6O)C5CC[C@]43C)[C@@H]2C1` (stereo partly drawn), the activity, negative = inhibition is -10.6% [at 9.52 µM] in assay [1] and 2% [at 11.6 µM] in assay [5]. Also, the outcome in assay [2] is “inactive [at 9.73 µM]”. For the same compound, the activity change, negative = inhibition in assay [3] is 2.91% [at 11.6 µM]. In addition, the activity change, negative = thiol reactive in assay [4] was 344% [at 11.5 µM]. The redox activity (% of DA3003) in assay [6] was 5.34% [at 11.5 µM].

For `CN(C)C/C=C/C(=O)Nc1cccc(C(=O)Nc2ccc(Nc3nccc(-c4cccnc4)n3)cc2)c1`, the Potency entry in assay [1], in assay [2], in assay [3], in assay [4], in assay [5] and in assay [6] was “inactive” throughout.

For `O=C1NC(Cc2c[nH]c3ccccc23)C(=O)NC1Cc1cnc[nH]1` (stereo not drawn), the Potency entry in assay [1], in assay [2], in assay [3], in assay [4], in assay [5] and in assay [6] was “inactive” in each case.

For `CN(C)c1nc(NC2CCC(NCCc3ccc(Br)cc3OC(F)(F)F)CC2)nc2ccccc12` (stereo not drawn), the Potency result in assay [1], in assay [2], in assay [3], in assay [4], in assay [5] and in assay [6] was “inactive” each time.

Turning to `NC(=O)c1cnc(NCCc2ccc(O)c(Cl)c2)nc1NCc1ccccc1`, the Potency entry in assay [1], in assay [2], in assay [3], in assay [4], in assay [5] and in assay [6] was “inactive” throughout.

As to `COc1c2cc(c(O)c1OC)-c1cc(ccc1O)CCC(O)CCCC2` (stereo not drawn), the Potency result in assay [1], in assay [2], in assay [3], in assay [4], in assay [5] and in assay [6] was “inactive” in each case.

Regarding `C/C1=C\CC[C@]2(C)O[C@@H]2[C@H](O)[C@H](C(C)C)[C@H](OC(=O)/C=C/c2ccccc2)C1`, the Potency entry in assay [1], in assay [2], in assay [3], in assay [4], in assay [5] and in assay [6] was “inactive” each time.

As for `C/C=C(\C)C(=O)O[C@@H]1CC2[C@@H](CC=C3C[C@@H](O[C@H]4C[C@H](OC)[C@H](O[C@H]5C[C@H](OC)[C@H](O[C@@H]6O[C@H](C)[C@@H](O[C@H]7C[C@H](OC)[C@H](O[C@@H]8O[C@H](CO)[C@@H](O)[C@H](O)[C@H]8O)[C@@H](C)O7)[C@H](OC)[C@H]6O)[C@@H](C)O5)[C@@H](C)O4)CC[C@@]32C)[C@@]2(O)CC[C@H](C(C)=O)[C@@]12C` (stereo partly drawn), the outcome in assay [1] was “inactive [at 9.52 µM]”; in assay [3], “inactive [at 11.6 µM]”. The activity change, negative = inhibition in assay [2] is -6.94% [at 9.73 µM]. Also, the activity change, negative = thiol reactive in assay [4] is 14.5% [at 11.5 µM]. In addition, the activity, negative = inhibition in assay [5] was 2.98% [at 11.6 µM]. Also, the redox activity (% of DA3003) in assay [6] was -4.24% [at 11.5 µM].

As for `C=C1CC23CC1CCC2C12OC(=O)C(C)(CCC1O)C2C3C(=O)O` (stereo not drawn), the Potency result in assay [1], in assay [2], in assay [3], in assay [4], in assay [5] and in assay [6] was “inactive” in each case.

With `CC1CC(O)C2(OC1=O)OC1C(O)C3C4CCC5CC(OC6OC(CO)C(O)C(O)C6OC6OC(C)C(O)C(O)C6O)CCC5(C)C4CCC3(C)C1C2C` (stereo not drawn), the Potency result in assay [1], in assay [2], in assay [3], in assay [4], in assay [5] and in assay [6] was “inactive” in each case.

With `N#C[C@@H]1CCCN1C(=O)CNC12CC3CC(CC(O)(C3)C1)C2`, the Potency entry in assay [1], in assay [2], in assay [3], in assay [4], in assay [5] and in assay [6] was “inactive” throughout.

For `Cc1cc(OCc2nnc(SC3CCCC3)n2-c2cccnc2)ccc1-c1ccc(S(C)(=O)=O)cc1`, the Potency entry in assay [1], in assay [2], in assay [3], in assay [4], in assay [5] and in assay [6] was “inactive” throughout.

With `CC(=O)OC1C(c2ccccc2)CCC(c2ccccc2)C1OC(C)=O` (stereo not drawn), the Potency result in assay [1], in assay [2], in assay [3], in assay [4], in assay [5] and in assay [6] was “inactive” throughout.

Consider `C=CC1(C)CC(OC(=O)/C(C)=C\COC(C)=O)C(C(=C)C(=O)O)C(O)C1C(=C)CO` (stereo not drawn), for which the Potency result in assay [1], in assay [2], in assay [3], in assay [4], in assay [5] and in assay [6] was “inactive” each time.

Consider `CC(C)c1cc2c(c(O)c1O)[C@@]13CCCC(C)(C)[C@@H]1[C@H](OC3=O)C2=O`, for which the Potency entry in assay [1], in assay [2], in assay [3] and in assay [5] was “inactive” in each case. Besides, the results for the Potency in assay [4] and in assay [6] were 2.33 µM (active) and 16.5 µM (active), respectively.

Take `COC(=O)c1ccc(OC(CO)C(O)c2ccc(O)c(OC)c2)c(OC)c1` (stereo not drawn): the Potency result in assay [1], in assay [2], in assay [3], in assay [4], in assay [5] and in assay [6] was “inactive” throughout.

On to `CSc1ccc(C(=O)N[C@@H]2CCCC[C@@H]2NC(=O)CNC(=O)c2cc(C(F)(F)F)ccc2NC(=O)NC(C)C)cc1`, for which the Potency entry in assay [1], in assay [2], in assay [3], in assay [4], in assay [5] and in assay [6] was “inactive” in each case.
